Experimental data reported in PubChem BioAssay (EPA / NIEHS).
Values joined by “and” are separate entries in the source; they are usually repeats but may differ in a detail not shown here. Equal entries are not always repeated. Inconclusive results are not listed. More than one record can exist for a structure, and the calls need not agree. Active and inactive are the calls of the source. The calls were made as follows, unless noted: active = hit-call score of the fitted dose curve at least 0.9, where 1 is the maximum; inconclusive = response in the unintended direction; inactive = score below 0.9.

How the values were obtained:
[1] = biological target: human Peroxisome Proliferator-activated Receptor alpha (PPARa), PPARA (gene 5465) (UniProt Q07869); test: ATG_PPARa_TRANS: Attagene TRANS-FACTORIAL HepG2 Assay for human Peroxisome Proliferator-activated Receptor alpha (PPARa) (AID 2283001);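 as to AC50: potency for gain of reporter signal over DMSO so agonist or activator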
human Peroxisome Proliferator-activated Receptor alpha (PPARa), PPARA (gene 5465), sequence (Q07869 whole entry, looked up, the tested form may be a part): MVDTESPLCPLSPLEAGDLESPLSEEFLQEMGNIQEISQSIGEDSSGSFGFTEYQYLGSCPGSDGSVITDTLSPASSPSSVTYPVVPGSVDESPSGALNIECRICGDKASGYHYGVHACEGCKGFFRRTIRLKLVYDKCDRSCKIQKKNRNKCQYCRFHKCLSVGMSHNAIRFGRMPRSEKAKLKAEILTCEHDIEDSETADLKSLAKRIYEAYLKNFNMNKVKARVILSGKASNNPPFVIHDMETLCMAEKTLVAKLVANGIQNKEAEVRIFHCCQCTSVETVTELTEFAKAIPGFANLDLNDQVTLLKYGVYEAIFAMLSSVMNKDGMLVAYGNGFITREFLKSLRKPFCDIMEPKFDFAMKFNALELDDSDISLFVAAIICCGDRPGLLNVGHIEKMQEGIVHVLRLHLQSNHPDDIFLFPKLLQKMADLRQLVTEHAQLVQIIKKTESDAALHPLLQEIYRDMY
How it was run: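 HepG2 cells transiently transfected with multiplexed GAL4-UAS reporters driven by exogenous chimeric NR-Gal4 proteins; reporter mRNA measured after 24 h dosing. Read-out by RT-PCR, 6-FAM labelling, HpaI digestion and capillary electrophoresis; gain of signal versus DMSO.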

[2] = biological target: human Peroxisome Proliferator-activated Receptor delta (PPARd), PPARD (gene 5467) (UniProt Q03181); test: ATG_PPARd_TRANS: Attagene TRANS-FACTORIAL HepG2 Assay for human Peroxisome Proliferator-activated Receptor delta (PPARd) (AID 2283002)
human Peroxisome Proliferator-activated Receptor delta (PPARd), PPARD (gene 5467), sequence (Q03181 whole entry, looked up, the tested form may be a part): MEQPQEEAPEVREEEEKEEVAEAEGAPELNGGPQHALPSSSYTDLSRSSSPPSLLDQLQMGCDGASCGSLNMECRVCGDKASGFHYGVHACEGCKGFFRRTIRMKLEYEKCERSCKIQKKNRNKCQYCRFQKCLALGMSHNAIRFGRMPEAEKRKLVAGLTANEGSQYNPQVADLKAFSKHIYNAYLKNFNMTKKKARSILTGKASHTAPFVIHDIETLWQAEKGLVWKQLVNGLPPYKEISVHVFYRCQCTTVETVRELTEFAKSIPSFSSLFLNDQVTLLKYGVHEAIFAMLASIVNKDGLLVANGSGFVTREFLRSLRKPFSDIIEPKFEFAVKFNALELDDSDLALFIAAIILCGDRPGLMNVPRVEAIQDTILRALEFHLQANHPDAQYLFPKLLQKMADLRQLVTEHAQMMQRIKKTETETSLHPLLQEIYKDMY
How it was run: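 HepG2 cells transiently transfected with GAL4-UAS multiplexed reporter units driven by exogenous chimeric NR-GAL4 proteins; 24 h compound exposure. Reporter mRNA measured by RT-PCR, 6-FAM primer extension, HpaI digestion and capillary electrophoresis; gain of signal fitted relative to DMSO.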

[3] = BSK_3C_Proliferation: Cell Proliferation Assessment in the BioMAP Diversity Plus: 3C Assay (AID 2283006; active = hit-call score of the fitted dose curve at least 0.9, where 1 is the maximum; inactive = score below 0.9;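 as to AC50: potency may reflect either rise or fall in cell number versus DMSO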); details: primary human endothelial cells (HUVEC)
How it was run: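 Read-out is total protein by SRB absorbance at 560 nm, taken as a proxy for relative cell number. Primary human umbilical vein endothelium cultured below confluence was dosed for 48 h, TCA-fixed and SRB-stained; curves were fitted bidirectionally versus DMSO.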

[4] = biological target: Nuclear receptor subfamily 1 group I member 2 (Homo sapiens) (UniProt O75469); test: ATG_PXR_TRANS: Attagene TRANS-FACTORIAL HepG2 Assay for human Pregnane X Receptor (PXR) (AID 2283008)
Nuclear receptor subfamily 1 group I member 2 (Homo sapiens), sequence (O75469 whole entry, looked up, the tested form may be a part): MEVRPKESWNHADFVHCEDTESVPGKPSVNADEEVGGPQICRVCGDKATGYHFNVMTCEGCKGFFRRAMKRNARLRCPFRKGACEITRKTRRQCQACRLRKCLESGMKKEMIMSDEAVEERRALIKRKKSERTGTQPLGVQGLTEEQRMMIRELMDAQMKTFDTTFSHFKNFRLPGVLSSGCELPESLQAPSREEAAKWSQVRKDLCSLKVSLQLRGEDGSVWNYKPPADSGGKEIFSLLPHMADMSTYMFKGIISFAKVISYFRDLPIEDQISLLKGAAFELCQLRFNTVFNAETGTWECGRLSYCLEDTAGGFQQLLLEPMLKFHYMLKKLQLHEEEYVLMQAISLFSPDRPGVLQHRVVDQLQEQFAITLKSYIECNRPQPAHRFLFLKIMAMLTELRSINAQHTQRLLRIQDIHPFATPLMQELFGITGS
How it was run: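 HepG2 cells transiently transfected with multiple reporter units, here a PXR-GAL4 chimera driving a GAL4-UAS reporter; 24 h compound exposure. Reporter mRNA measured by RT-PCR, FAM labelling and capillary electrophoresis; gain of signal fitted against DMSO baseline.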

[5] = biological target: human RAR-related Orphan Receptor beta (RORb), RORB (gene 6096) (UniProt Q92753); test: ATG_RORb_TRANS: Attagene TRANS-FACTORIAL HepG2 Assay for human RAR-related Orphan Receptor beta (RORb) (AID 2283010)
human RAR-related Orphan Receptor beta (RORb), RORB (gene 6096), sequence (Q92753 whole entry, looked up, the tested form may be a part): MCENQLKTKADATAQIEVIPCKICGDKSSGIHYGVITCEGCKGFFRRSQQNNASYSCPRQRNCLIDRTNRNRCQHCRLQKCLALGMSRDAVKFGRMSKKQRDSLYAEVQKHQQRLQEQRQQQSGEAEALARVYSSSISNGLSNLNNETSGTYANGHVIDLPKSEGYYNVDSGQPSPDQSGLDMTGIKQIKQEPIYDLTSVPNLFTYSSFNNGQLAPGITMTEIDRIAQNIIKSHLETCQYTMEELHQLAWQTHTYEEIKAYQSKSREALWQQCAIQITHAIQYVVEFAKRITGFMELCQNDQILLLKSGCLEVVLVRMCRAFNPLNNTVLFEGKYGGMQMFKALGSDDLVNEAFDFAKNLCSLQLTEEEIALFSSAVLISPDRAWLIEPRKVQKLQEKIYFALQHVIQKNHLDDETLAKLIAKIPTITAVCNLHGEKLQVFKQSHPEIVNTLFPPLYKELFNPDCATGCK
How it was run: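 Readout is reporter-gene mRNA induction, detected as fluorescence after RT-PCR and capillary electrophoresis, fitted for gain of signal against DMSO controls. Transiently transfected HepG2 liver cells carrying GAL4-UAS reporter constructs were treated for 24 hours.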

[6] = read-out: Intercellular Adhesion Molecule 1 (ICAM1), ICAM1 (gene 3383); test: BSK_3C_ICAM1: BioMAP Diversity Plus: 3C Assay for Intercellular Adhesion Molecule 1 (ICAM1) Biomarker Activity (AID 2283003; active = hit-call score of the fitted dose curve at least 0.9, where 1 is the maximum; inactive = score below 0.9); details: primary human endothelial cells (HUVEC); actives raise or lower the signal
How it was run: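 ICAM-1 levels measured by ELISA after HUVEC cultures in the 3C system had been dosed for 24 h. Gain or loss of signal relative to DMSO was fitted in both directions.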

[7] = biological target: Peroxisome proliferator-activated receptor gamma (Homo sapiens) (UniProt P37231); test: ATG_PPARg_TRANS: Attagene TRANS-FACTORIAL HepG2 Assay for human Peroxisome Proliferator-activated Receptor-gamma (PPARg) (AID 2283007)
Peroxisome proliferator-activated receptor gamma (Homo sapiens), sequence (P37231 whole entry, looked up, the tested form may be a part): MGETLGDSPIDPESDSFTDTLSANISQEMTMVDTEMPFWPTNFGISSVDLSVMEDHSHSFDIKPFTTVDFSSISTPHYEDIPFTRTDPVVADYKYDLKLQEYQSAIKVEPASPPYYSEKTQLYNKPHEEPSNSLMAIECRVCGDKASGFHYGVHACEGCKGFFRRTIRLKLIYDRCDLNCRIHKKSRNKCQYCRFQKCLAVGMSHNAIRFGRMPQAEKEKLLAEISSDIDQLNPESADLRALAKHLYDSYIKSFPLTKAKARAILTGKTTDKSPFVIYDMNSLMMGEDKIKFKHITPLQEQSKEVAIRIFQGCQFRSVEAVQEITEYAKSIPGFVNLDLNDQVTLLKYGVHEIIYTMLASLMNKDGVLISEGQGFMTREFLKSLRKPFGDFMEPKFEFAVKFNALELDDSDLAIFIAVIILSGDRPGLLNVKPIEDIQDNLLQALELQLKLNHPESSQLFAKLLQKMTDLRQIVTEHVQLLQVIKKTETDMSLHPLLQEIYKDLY
How it was run: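 After 24 h of chemical exposure, transfected HepG2 cells carrying PPARγ-Gal4 chimera reporter constructs are lysed for RNA. Reporter transcripts are measured by RT-PCR and capillary electrophoresis with fluorescent labelling, and gain of signal is fitted versus DMSO.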

[8] = biological target: human Retinoic Acid Receptor gamma (RARg), RARG (gene 5916) (UniProt P13631); test: ATG_RARg_TRANS: Attagene TRANS-FACTORIAL HepG2 Assay for human Retinoic Acid Receptor gamma (RARg) (AID 2283009)
human Retinoic Acid Receptor gamma (RARg), RARG (gene 5916), sequence (P13631 whole entry, looked up): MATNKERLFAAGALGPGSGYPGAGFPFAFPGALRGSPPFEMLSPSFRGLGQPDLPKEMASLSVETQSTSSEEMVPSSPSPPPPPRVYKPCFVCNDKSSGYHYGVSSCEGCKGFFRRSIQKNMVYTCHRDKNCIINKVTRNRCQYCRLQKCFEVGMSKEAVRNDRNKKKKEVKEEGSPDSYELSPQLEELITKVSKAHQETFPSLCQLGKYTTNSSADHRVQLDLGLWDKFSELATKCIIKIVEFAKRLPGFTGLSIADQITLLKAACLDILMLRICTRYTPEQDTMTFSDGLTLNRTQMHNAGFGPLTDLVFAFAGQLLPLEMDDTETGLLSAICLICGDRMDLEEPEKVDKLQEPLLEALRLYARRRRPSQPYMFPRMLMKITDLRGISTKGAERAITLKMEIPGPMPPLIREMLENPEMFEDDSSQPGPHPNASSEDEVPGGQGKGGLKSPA
How it was run: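 Transient transfection of HepG2 with multi-reporter constructs, then 24 h chemical treatment. Total RNA isolated, reverse-transcribed, PCR-amplified, fluorescently labelled and resolved by capillary electrophoresis; activity scored as mRNA induction versus DMSO.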

[9] = biological target: Retinoic acid receptor alpha (Homo sapiens) (UniProt P10276); test: ATG_RARa_TRANS: Attagene TRANS-FACTORIAL HepG2 Assay for human Retinoic Acid Receptor alpha (RARa) (AID 2283005)
Retinoic acid receptor alpha (Homo sapiens), sequence (P10276 whole entry, looked up, the tested form may be a part): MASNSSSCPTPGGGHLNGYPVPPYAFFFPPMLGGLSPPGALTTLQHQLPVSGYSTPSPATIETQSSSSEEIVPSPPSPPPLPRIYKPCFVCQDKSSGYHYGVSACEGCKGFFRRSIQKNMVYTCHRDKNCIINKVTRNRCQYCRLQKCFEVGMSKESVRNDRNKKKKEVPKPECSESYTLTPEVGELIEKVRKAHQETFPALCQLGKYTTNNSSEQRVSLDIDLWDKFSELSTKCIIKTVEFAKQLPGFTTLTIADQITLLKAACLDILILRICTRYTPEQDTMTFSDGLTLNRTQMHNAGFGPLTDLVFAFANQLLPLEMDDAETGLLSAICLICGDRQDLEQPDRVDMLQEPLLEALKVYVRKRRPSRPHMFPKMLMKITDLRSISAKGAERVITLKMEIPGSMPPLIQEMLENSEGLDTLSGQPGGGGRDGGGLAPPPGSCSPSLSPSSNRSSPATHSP
How it was run: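 HepG2 transiently transfected with multiplex GAL4-UAS reporter units including a human RARa–GAL4 chimera; 24 h compound exposure. Reporter mRNA quantified by RT-PCR, 6-FAM labeling and capillary electrophoresis; gain of signal versus DMSO.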

[10] = biological target: human Retinoic Acid Receptor beta (RARb), RARB (gene 5915) (UniProt P10826); test: ATG_RARb_TRANS: Attagene TRANS-FACTORIAL HepG2 Assay for human Retinoic Acid Receptor beta (AID 2283004)
human Retinoic Acid Receptor beta (RARb), RARB (gene 5915), sequence (P10826 whole entry, looked up, the tested form may be a part): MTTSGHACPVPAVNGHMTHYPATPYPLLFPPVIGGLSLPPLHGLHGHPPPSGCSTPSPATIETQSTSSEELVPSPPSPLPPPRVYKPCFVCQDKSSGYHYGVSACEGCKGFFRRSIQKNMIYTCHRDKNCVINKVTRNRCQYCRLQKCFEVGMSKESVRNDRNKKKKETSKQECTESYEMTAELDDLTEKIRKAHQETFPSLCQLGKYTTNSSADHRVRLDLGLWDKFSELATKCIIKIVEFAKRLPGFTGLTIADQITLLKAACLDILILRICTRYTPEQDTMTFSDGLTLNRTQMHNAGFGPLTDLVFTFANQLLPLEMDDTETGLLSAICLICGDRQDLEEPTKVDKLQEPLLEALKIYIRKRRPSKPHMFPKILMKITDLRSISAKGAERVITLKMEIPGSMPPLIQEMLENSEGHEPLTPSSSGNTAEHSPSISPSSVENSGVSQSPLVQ
How it was run: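 HepG2 cells were transiently transfected with GAL4-UAS reporter units that report activity of exogenous chimeric NR-Gal4 proteins, then exposed to compound for 24 h. Reporter mRNA was quantified by RT-PCR with capillary electrophoresis fluorescence, as gain of signal over DMSO.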

Measured: AC50

CCC12COCN1COC2
inactive: [1] | [2] | [3] | [4] | [5]

Cc1cc(N=Nc2ccccc2C)ccc1N
active: [3] 13 µM | [7] 18.3 µM | [4] 20.7 µM
inactive: [1] | [2] | [6] | [8]

COc1cc(C=O)cc2c1[C@H](COC(N)=O)[C@]1(OC(C)=O)ON2C[C@H]2[C@@H]1N2C(C)=O
active: [3] 0.369 µM
inactive: [1] | [2] | [7]

COP(=S)(OC)SCN1C(=O)c2ccccc2C1=O
active: [3] 28.4 µM
inactive: [1] | [2] | [7] | [4]

ClC1=C(Cl)[C@]2(Cl)[C@H]3[C@H]([C@@H]4C=C[C@H]3C4)[C@@]1(Cl)C2(Cl)Cl
active: [3] 12.2 µM | [4] 9.08 µM
inactive: [1] | [2] | [7] | [5]

COC(=O)Nc1nc2ccccc2[nH]1
active: [3] 9.95 µM
inactive: [1] | [2] | [6] | [9] | [7] | [4] | [8] | [5]

O=C1CCCO1
inactive: [1] | [2] | [6] | [10] | [3] | [7]

O=[N+]([O-])c1ccc(Oc2ccc(Cl)cc2Cl)cc1
inactive: [1] | [2]
active: [3] 32.4 µM | [7] 14.3 µM | [4] 9.58 µM

c1ccc2c(c1)oc1ccccc12
inactive: [1] | [2] | [6] | [3]

CC(C)(OOC(C)(C)c1ccccc1)c1ccccc1
active: [3] 31.1 µM | [4] 7.09 µM
inactive: [1] | [2] | [7] | [8]

c1ccc2c(c1)-c1cccc3cccc-2c13
inactive: [1] | [2] | [10] | [9] | [3] | [7] | [4] | [8] | [5]

CN(C)[C@@H]1C(=O)C(C(N)=O)=C(O)[C@@]2(O)C(=O)C3=C(O)c4c(O)cccc4[C@@](C)(O)[C@H]3C[C@@H]12
inactive: [1] | [2] | [3] | [7] | [4]

CC(C)(O)c1cnn2c(-c3ccc(F)c(-c4c(F)cccc4C#N)c3)cnc2n1
active: [3] 33.8 µM | [4] 0.0774 µM
inactive: [1] | [2] | [6] | [7]

OCCCl
inactive: [1] | [2] | [6] | [9] | [3] | [4] | [8] | [5]

O=C(Oc1ccc(Br)cc1)N1CCN2CCC1CC2
inactive: [1] | [2] | [6] | [3] | [7] | [4] | [8]

CCNS(=O)(=O)C(F)(F)C(F)(F)C(F)(F)C(F)(F)C(F)(F)C(F)(F)C(F)(F)C(F)(F)F
active: [1] 63.9 µM and 56.2 µM | [3] 19.3 µM and 46 µM and 43.2 µM | [7] 96.5 µM and 120 µM and 51.2 µM | [4] 12.7 µM and 9.73 µM
inactive: [1] | [2] | [10] | [9] | [4] | [8] | [5]

O=Cc1ccco1
inactive: [1] | [2] | [9] | [3] | [8]

Nc1cc(Cl)cc(C(=O)O)c1Cl
inactive: [1] | [2] | [6] | [3] | [7] | [8] | [5]

C[C@]12C=CC3=C4CCC(=O)C=C4CC[C@H]3[C@@H]1CC[C@@H]2O
inactive: [1] | [2] | [7] | [4] | [5]
active: [2] 73.6 µM | [3] 6.61 µM | [4] 26.9 µM

CN(C)C(=O)Nc1ccc(Cl)cc1
inactive: [1] | [2] | [3] | [7]

CCCCOC(=O)c1ccccc1C(=O)OCc1ccccc1
active: [3] 14.4 µM
inactive: [1] | [2] | [6] | [4]

CC(C)(C)OOC(=O)c1ccccc1
inactive: [1] | [2] | [6] | [3]

CCOc1cccc(C2(N3CCN(c4ccccc4)CC3)CCC(C)CC2)c1 (centres undefined)
inactive: [1] | [2] | [10] | [3] | [7] | [8]

CO[C@@H]1[C@H](OC(=O)NC(=O)CCl)CC[C@]2(CO2)[C@H]1[C@@]1(C)O[C@@H]1CC=C(C)C
active: [3] 0.00962 µM
inactive: [1] | [2] | [7] | [4] | [5]

CCCCCCCCOC(=O)c1ccc(C(=O)OCCCCCCCC)c(C(=O)OCCCCCCCC)c1
inactive: [1] | [6] | [10] | [9] | [3] | [7]

c1ccc(NNc2ccccc2)cc1
inactive: [1] | [2] | [3] | [4] | [5]

O=C(O)C1C2CCC(O2)C1C(=O)O (centres undefined)
active: [3] 20.5 µM
inactive: [1] | [2] | [9] | [4] | [8]

Nc1ccc(Cl)cc1N
inactive: [1] | [6] | [10] | [9] | [3] | [7] | [4] | [8]

c1ccc(C2CO2)cc1 (centres undefined)
inactive: [1] | [6] | [3] | [7]

O=[N+]([O-])C(Br)(CO)CO
inactive: [1] | [10] | [7] | [8] | [5]
active: [6] 33.4 µM | [3] 5.94 µM

O=C(Nc1ccccc1)c1ccccc1I
inactive: [2] | [6] | [3] | [5]
active: [7] 17.8 µM | [4] 10.6 µM

Nc1ccc(Oc2ccc(N)cc2)cc1
inactive: [1] | [6] | [9] | [3] | [7] | [8]

Nc1ccc(N=Nc2ccccc2)cc1
active: [3] 12.2 µM | [7] 100 µM
inactive: [1] | [6] | [10] | [9] | [4] | [8]

Cc1cccc(N)c1N
inactive: [1] | [10] | [9] | [3] | [7] | [4] | [8]

CCOC(=O)[C@]1(c2ccccc2)Oc2ccccc2[C@@H]1N
active: [3] 30.9 µM | [4] 11 µM
inactive: [1] | [6] | [10] | [9] | [7] | [8]
